Source: PubChem (National Center for Advancing Translational Sciences (NCATS))
Chronic BCR inh: blocks chronic active B-cell receptor signaling; ABC-DLBCL IkBa-CBG/CBR reporter, luminescence ratio, 4 h; Potency, µM (highest dose often 46.1 µM), most hits filed as inhibitors; 340,000 compounds, 0.05% hits; active = well fitted inhibition curve with a large enough effect in the signal ratio, with a control signal flat, not every such curve was filed as active; inconclusive = small, poorly fitted or top-dose-only effect, or effect the other way, or a change in a side signal; the % refers to the signal ratio
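Compounds up to 46 uM were incubated four hours with TMD8 cells whose green CBG68 luciferase is fused to IkappaBalpha; red CBR luminescence normalised the signal, and concentration-effect curves were fitted to fusion, red and ratio data.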
LDHA inh: inhibitors of human lactate dehydrogenase A | purified LDHA, NADH/diaphorase-resazurin fluorescence; active compounds read low | P00338 | 480,000 compounds, 0.15% hits | AID 1347041 | activity change, % (values are at about 110 or 230 µM); in the data active = activity change below about -30%; inconclusive = mostly about -25% to -30%
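Human LDH5 at 2 nM final in Tris HCl pH 7.4 with 0.06 mM NADH and 0.2 mM pyruvate, reacted 5 minutes at room temperature. Remaining NADH coupled via diaphorase/resazurin; resorufin fluorescence read at 0 and 20 minutes, normalized to enzyme-free and DMSO wells.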
ClpP mod: qHTS Assay for Activators of ClpP | ATP-dependent Clp protease proteolytic subunit (Bacillus subtilis (strain 168)), P80244 | purified B. subtilis ClpP, FRET peptide cleavage, 20 min | Potency, µM (titrated, usually from 57.5 µM) | 340,000 compounds, 1.9% hits; active = well fitted falling curve with a large enough effect; inconclusive = small, poorly fitted or top-dose-only effect; inactive = no such curve, though single readings can be large or run the other way; note: the source files actives as falling curves though it sought activators and does not explain the sign; nearly all actives have a fitted effect of over 65% in size
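Purified B. subtilis ClpP, 10 microg/mL final in Tris/HCl pH8 with KCl, BSA, glycerol and Tween-20, cleaved an Abz/nitrotyrosine-quenched decapeptide. Fluorescence (ex 320, em 430) was read at 0 and 20 min at room temperature. Delta was normalized to 5.8 microM ADEP and DMSO/no-enzyme controls.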
KCNH2 WT inh: inhibitors of human wildtype KCNH2 potassium channel. Q12809. U2OS, BacMam KCNH2, thallium flux FluxOr; active compounds read low. activity change, % at 1.84 µM. 340,000 compounds, 0.37% hits;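 active = maximum activity change below -70%; inconclusive = maximum activity change between -70% and -50%; inactive = maximum activity change above -50%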
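U2OS cells transduced with wild-type KCNH2 virus are loaded with FluxOr dye for 45 min, and thallium flux is measured in kinetic reads before and after stimulation buffer. Rate constants are normalized to DMSO controls.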
ALOX12 inh: inhibitors of human 12S-lipoxygenase ALOX12 | Potency, µM (titrated, usually from 108 µM), usual class: inhibitors | P18054 | purified 12hLO, xylenol orange hydroperoxide absorbance | 580,000 compounds, 1.1% hits; active = well fitted inhibition curve with a large enough effect; inconclusive = small, poorly fitted or top-dose-only effect, or another doubt; inactive = no such curve, though single readings can be large or run the other way
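Hydroperoxide product was detected by ferrous iron/xylenol orange as the 573 to 405 nm absorbance ratio. Arachidonic acid at 40 uM (final) was turned over for 30 min at room temperature by 150 nM human 12hLO, pH 7.0 Hepes buffer, after 15 min compound preincubation.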
KCNH2 3.1 inh: inhibitors of human KCNH2 3.1 potassium channel isoform; U2OS KCNH2 3.1, thallium flux FluxOr; active compounds read low; AID 720553; activity change, % (tested at about 1.8 µM); 340,000 compounds, 0.95% hits;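 active = maximum activity change below -70%; inconclusive = maximum activity change from -70% to -50%; inactive = maximum activity change above -50%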;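 note: thallium influx rate constant from kinetic fluorescence after stimulation buffer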
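Measured as rate of thallium-driven FluxOr signal in transduced U2OS cells carrying the 3.1 channel, read kinetically for 2 min upon stimulation; values are rate constants scaled to DMSO control wells.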
Of the large screens only hits and unclear results are named; the others gave an inactive call. Shown are actives, neighbours in structure and some others; about 3% of the full set was active somewhere.

CCOC(=O)c1nn(-c2ccc(C)cc2)c(=O)cc1OCC(=O)Nc1ccc(OC)cc1	ClpP mod 8.9µM, ALOX12 inh inconclusive
COc1cccc(Nc2cc(C)nc3nc(C)nn23)c1	none
CCCC(C)C(=O)Nc1ccc(S(N)(=O)=O)cc1 (stereo not given)	none (no result: ClpP mod)
CCc1ccc(-n2nc(C)c3c(C(=O)Nc4cccc(C(F)(F)F)c4)cc(C)nc32)cc1	ClpP mod 22.4µM (no result: Chronic BCR inh, KCNH2 WT inh, KCNH2 3.1 inh)
CCc1ccc2nc3nc(C)cc(C)c3c(N)c2c1	Chronic BCR inh inconclusive, ClpP mod 11µM
C=CCn1c2ccccc2c(=O)c2cc(C#Cc3cc(OC)cc(OC)c3)ccc21	ALOX12 inh inconclusive, KCNH2 3.1 inh -97.3
O=C(c1ccccc1)N1CCC2(CC1)CCN(CCc1ccccc1)c1ccccc1O2	none (no result: Chronic BCR inh, LDHA inh, ClpP mod, KCNH2 WT inh, KCNH2 3.1 inh)
CCCCNS(=O)(=O)c1ccc(OC)c2ncccc12	ClpP mod 28.2µM
COC(=O)c1nn(-c2ccccc2)nc1-c1nn(-c2ccccc2)nc1C(=O)OC	ClpP mod inconclusive
CN(C)c1ccc(-c2nc3n(n2)C(c2cccnc2)C2=C(CC(C)(C)CC2=O)N3)cc1 (stereo not given)	Chronic BCR inh inconclusive, ClpP mod 14.1µM
Cc1ccc(Oc2nc3ccccn3c(=O)c2/C=C(\C#N)c2nc3ccccc3s2)c(C)c1	ALOX12 inh 3.98µM (no result: Chronic BCR inh, KCNH2 WT inh, KCNH2 3.1 inh)
CC(=O)c1c(O)c(C)c(-c2ccccc2)n(-c2ccccc2)c1=O	ClpP mod 22.4µM, ALOX12 inh inconclusive
Cn1c2ccccc2c(=O)c2cc(C#Cc3ccccn3)ccc21	ALOX12 inh inconclusive (no result: KCNH2 WT inh, KCNH2 3.1 inh)
COc1ccc(-c2noc(CNC(=O)CCc3c(C)c4ccc(O)cc4oc3=O)n2)cc1	ALOX12 inh inconclusive (no result: Chronic BCR inh, ClpP mod, KCNH2 WT inh, KCNH2 3.1 inh)
Cc1ccsc1CN1CCC(Oc2cc(Cl)ccc2C(=O)N2CCCCC2)CC1	none (no result: Chronic BCR inh, LDHA inh, ClpP mod, KCNH2 WT inh, KCNH2 3.1 inh)
COC(=O)CSc1nc(-c2ccccc2)cc(-c2ccco2)c1C#N	Chronic BCR inh inconclusive, ClpP mod 25µM
COc1ccc(NC(=O)CSc2nc(N3CCOCC3)c3c(c2C#N)CCCC3)c(OC)c1	none (no result: Chronic BCR inh, ClpP mod, KCNH2 WT inh, KCNH2 3.1 inh)
COc1ccc(NC(=O)C(C)(C)C)cc1Cl	none (no result: Chronic BCR inh, ClpP mod, KCNH2 WT inh, KCNH2 3.1 inh)
Cc1coc(C)c1C(=O)CC1(O)C(=O)N(CCc2ccccc2)c2ccccc21 (stereo not given)	Chronic BCR inh inconclusive, ALOX12 inh 39.8µM
COC(=O)c1nnn(-c2ccc(Cl)c(Cl)c2)c1C(=O)OC	none (no result: ClpP mod)
Cc1ccc(-n2c(C3CCN(C(=O)COc4ccc(F)cc4)CC3)n[nH]c2=O)cc1	ALOX12 inh 44.7µM (no result: Chronic BCR inh, LDHA inh, ClpP mod, KCNH2 WT inh, KCNH2 3.1 inh)
COc1ccc(CCNC(=O)c2cc3c(s2)-c2c(C)cccc2OC3)cc1OC	ALOX12 inh inconclusive (no result: Chronic BCR inh, ClpP mod, KCNH2 WT inh, KCNH2 3.1 inh)
O=c1c2c([nH]n1-c1nc3ccccc3[nH]1)CCCC2	none (no result: Chronic BCR inh, ClpP mod, KCNH2 WT inh, KCNH2 3.1 inh)
CC1CCN(c2oc(-c3ccc(OCc4ccccc4Cl)cc3)nc2C#N)CC1	none (no result: Chronic BCR inh, KCNH2 WT inh, ALOX12 inh, KCNH2 3.1 inh)
CCOC(=O)C1=C(c2ccccc2)NC(=S)NC1c1ccc(C)cc1 (stereo not given)	ALOX12 inh inconclusive (no result: Chronic BCR inh, ClpP mod, KCNH2 WT inh, KCNH2 3.1 inh)
O=[N+]([O-])c1ccc(C(O)CN2CCN(C/C=C/c3ccccc3)CC2)cc1 (stereo not given)	KCNH2 WT inh -93.7, KCNH2 3.1 inh -112.7 (no result: ClpP mod)
CCOC(=O)c1c(/N=C/c2cc([N+](=O)[O-])ccc2O)sc(C)c1C	ALOX12 inh 35µM
CCOC(=O)COc1ccc(/C=C2/C(=O)NN(c3ccc(F)cc3)C2=O)cc1OC	none
Cc1ccc(Cn2c(C3CCN(C(=O)c4cccc(C)c4)CC3)n[nH]c2=O)cc1	none (no result: Chronic BCR inh, LDHA inh, ClpP mod, KCNH2 WT inh, KCNH2 3.1 inh)
Cc1cccc(NCCC(=O)c2ccc(Br)cc2)c1	none
Cc1ccc(S(=O)(=O)NCc2cccnc2)c(C)c1	KCNH2 3.1 inh -71 (no result: ClpP mod)
Cc1cccc(C)c1NC(=O)CNC(=O)C(C)N1CCN(c2cccc(Cl)c2)CC1 (stereo not given)	Chronic BCR inh inconclusive
N#C/C(=C/c1ccc(N2CCOCC2)o1)c1nc2ccccc2[nH]1	Chronic BCR inh inconclusive, ALOX12 inh inconclusive
CCCNC(=O)COC(=O)c1ccc2[nH]c(C)c(C)c2c1	ALOX12 inh inconclusive (no result: Chronic BCR inh, ClpP mod, KCNH2 WT inh, KCNH2 3.1 inh)
Cc1nccn1CC(O)COc1ccc([N+](=O)[O-])cc1 (stereo not given)	KCNH2 3.1 inh -98 (no result: ClpP mod)
Cc1ccc(Cn2c(C3CCN(C(=O)c4ccc(C#N)cc4)CC3)n[nH]c2=O)cc1	ALOX12 inh 6.31µM (no result: Chronic BCR inh, LDHA inh, ClpP mod, KCNH2 WT inh, KCNH2 3.1 inh)
CSc1nnc(-c2cc(-c3ccc(C)cc3)nc3ccccc23)o1	Chronic BCR inh inconclusive, ClpP mod 35.5µM
